Test [1] deals with Aryl hydrocarbon receptor (Homo sapiens) (UniProt P35869). The experiment in a line: qHTS assay to identify small molecule that activate the aryl hydrocarbon receptor (AhR) signaling pathway (AID 743085).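 For activation: HG2L7.5c1 human HepG2 liver cells with stably integrated DRE-driven firefly reporter; series mostly up to about 70 µM.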 Note: nearly all actives have a fitted effect of over 15% in size. Note: potency is the fitted concentration of half-maximal effect. An outline of the steps:
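Luminescence (ONE-Glo) from a dioxin-responsive-element luciferase reporter in HG2L7.5c1 HepG2 cells after 24 hr compound exposure at 37C; viability measured by CellTiter-Fluor fluorescence beforehand.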

Test [2] in a line: qHTS assay to identify small molecule that activate the aryl hydrocarbon receptor (AhR) signaling pathway - cell viability counter screen (AID 743086). Note: nearly all actives have a fitted effect of over 45% in size. Note: potency is the fitted concentration of half-maximal effect. An outline of the steps: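 HepG2-AhR-luc (HG2L7.5c1) cells, 4000/well, were preincubated 5 h at 37C, exposed to compound in qHTS format for 24 hr at 37C, then given CellTiter-Fluor for 30 min; viability was read as fluorescence in the reporter wells.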
(In general: Quantitative high-throughput screening tests each substance at several concentrations.)

A short description of test [3]: qHTS assay to identify small molecule antagonists of the peroxisome proliferator-activated receptor gamma (PPARg) signaling pathway - cell viability counter screen (AID 743194). Note: nearly all actives have a fitted effect of over 55% in size. Note: potency is the fitted concentration of half-maximal effect. The essentials:
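PPARg-UAS-bla HEK293H cells were plated, rested 5 h at 37 C, then treated with compounds plus rosiglitazone (50 nM final) for 17 h at 37 C; viability was then read by CellTiter-Glo luminescence after 30 min at room temperature.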

Test [4] in a line: qHTS assay for small molecule agonists of the antioxidant response element (ARE) signaling pathway - cell viability counter screen (AID 743203; calls by dose curve; note: nearly all actives have a fitted effect of over 55% in size; note: potency is the fitted concentration of half-maximal effect). An outline of the steps:
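HepG2 cells carrying ARE-driven beta-lactamase; 2,000 cells/well; 5 hrs plating; compound pinned from DMSO; 16 hrs 37C/5% CO2; CellTiter-Glo added; 30 min RT; luminescence.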

Test [5] is described as follows: qHTS assay for small molecule activators of the heat shock response signaling pathway - cell viability counter screen (AID 743209). Note: nearly all actives have a fitted effect of over 50% in size. Note: potency is the fitted concentration of half-maximal effect. The essentials:
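Luminescence from CellTiter-Glo, added after the beta-lactamase FRET read, gave the viability signal. Cells were HSE-bla HeLa treated with DMSO-dissolved compounds for 5 h at 37 C following overnight plating.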

The nature of test [6]: qHTS assay for small molecule activators of the heat shock response signaling pathway (AID 743210; active = well fitted activation curve with a large enough effect in the signal ratio in the repeat runs, with a control signal flat, not every such curve was filed as active; the % refers to the signal ratio; note: potency is the fitted concentration of half-maximal effect;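 for activation: HeLa cells with beta-lactamase reporter driven by heat shock elements; series mostly up to about 63 µM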). An outline of the steps:
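Reporter gene assay: HeLa cells stably bearing an HSE-bla construct, compound treatment 5 h at 37 C, LiveBLAzer substrate 2.5 h at RT, fluorescence intensity.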

Test [7] is described as follows: qHTS assay to identify small molecule agonists of the peroxisome proliferator-activated receptor delta (PPARd) signaling pathway - cell viability counter screen (AID 743211). Note: nearly all actives have a fitted effect of over 55% in size. Note: potency is the fitted concentration of half-maximal effect. An outline of the steps: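 Viability was measured as CellTiter-Glo luminescence (30 min, room temperature) in the same wells as the beta-lactamase readout. GeneBLAzer PPARd UAS-bla HEK293H cells received compound after 5 h plating and were incubated 17 h at 37 C.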

In test [8] the target is Peroxisome proliferator-activated receptor delta (Homo sapiens) (UniProt Q03181). The experiment in a line: qHTS assay to identify small molecule agonists of the peroxisome proliferator-activated receptor delta (PPARd) signaling pathway (AID 743212; calls by dose curve). The essentials:
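A PPARd-bla HEK293H line with beta-lactamase under an Upstream Activator Sequence is treated with compounds at 37 C. Substrate loading for 2 h at room temperature precedes the fluorescence measurement.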

Test [9] has as its target Bile acid receptor (Homo sapiens) (UniProt Q96RI1). The experiment in a line: qHTS assay to identify small molecule antagonists of the farnesoid-X-receptor (FXR) signaling pathway (AID 743217; active = well fitted inhibition curve with a large enough effect in the signal ratio in the repeat runs, not every such curve was filed as active; the % refers to the signal ratio). The essentials:
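HEK 293T FXR-UAS-bla, 5000 cells/well; compound + CDCA 50 uM final; 16 h, 37 °C; B/G FRET substrate 2 h RT; fluorescence.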

Test [10] can be described thus: qHTS assay to identify small molecule antagonists of the peroxisome proliferator-activated receptor delta (PPARd) signaling pathway - cell viability counter screen (AID 743213). Note: nearly all actives have a fitted effect of over 50% in size. Note: potency is the fitted concentration of half-maximal effect. The essentials: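 Luminescence from CellTiter-Glo, added after the bla read and incubated 30 min at room temperature, gives viability of HEK293H PPARd-bla cells exposed to compounds for 17 h at 37 C with 300 nM L165041.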

Test [11] is described as follows: qHTS assay to identify small molecule agonists of the farnesoid-X-receptor (FXR) signaling pathway - cell viability counter screen (AID 743218). Note: nearly all actives have a fitted effect of over 45% in size. Note: potency is the fitted concentration of half-maximal effect. The essentials: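 HEK 293T FXR-bla cells; 5 h pre-incubation, 16 h compound exposure at 37 C; LiveBLAzer substrate 2 h RT, then CellTiter-Glo 30 min RT, luminescence.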
The nature of test [12]: qHTS assay to identify aromatase inhibitors - cell viability counter screen (AID 743084).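 Note: cells stimulated with testosterone during compound exposure; nearly all actives have a fitted effect of over 55% in size.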
Test [13] deals with Peroxisome proliferator-activated receptor delta (Homo sapiens) (UniProt Q03181). The experiment in a line: qHTS assay to identify small molecule antagonists of the peroxisome proliferator-activated receptor delta (PPARd) signaling pathway (AID 743215; active = well fitted inhibition curve with a large enough effect in the signal ratio in the repeat runs, not every such curve was filed as active; the % refers to the signal ratio;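 note: cells stimulated with agonist L165041 at 300 nM final during compound exposure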; note: potency is the fitted concentration of half-maximal effect). An outline of the steps: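 Read-out is beta-lactamase FRET fluorescence, measured 2 h after substrate addition at room temperature. Beforehand, UAS-bla HEK293H cells carrying the PPARd reporter were exposed to compounds with L165041 at 300 nM final for 17 h at 37 C.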

The target of test [14] is Bile acid receptor (Homo sapiens) (UniProt Q96RI1). Nature of the test: qHTS assay to identify small molecule agonists of the farnesoid-X-receptor (FXR) signaling pathway (AID 743220; active = well fitted activation curve with a large enough effect in the signal ratio in the repeat runs, not every such curve was filed as active; the % refers to the signal ratio). An outline of the steps:
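Beta-lactamase reporter under UAS control in GeneBLAzer FXR HEK 293T cells (5000/well) measured with LiveBLAzer FRET substrate after 2 h at room temperature. Compound exposure lasted 16 h at 37C.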

The target of test [15] is Vitamin D3 receptor (Homo sapiens) (UniProt P11473). Nature of the test: qHTS assay to identify small molecule agonists of the vitamin D receptor (VDR) signaling pathway (AID 743222; calls by dose curve). An outline of the steps:
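VDR-bla cells, 2,000/well; 4 h preincubation 37C; cpd (DMSO) 16 h; LiveBLAzer B/G substrate 2 h RT; fluorescence intensity read.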

Test [16] concerns the target Peroxisome proliferator-activated receptor gamma (Homo sapiens) (UniProt P37231). The experiment in a line: qHTS assay to identify small molecule agonists of the peroxisome proliferator-activated receptor gamma (PPARg) signaling pathway (AID 743094; active = well fitted activation curve with a large enough effect in the signal ratio in the repeat runs, not every such curve was filed as active; the % refers to the signal ratio; note: potency is the fitted concentration of half-maximal effect). The essentials:
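Beta-lactamase FRET fluorescence was the read-out after a 1 h room-temperature substrate step, following 17 h compound treatment at 37C of HEK293H cells expressing a UAS-driven bla reporter responsive to PPARg.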

The nature of test [17]: qHTS assay to identify small molecule antagonists of the farnesoid-X-receptor (FXR) signaling pathway - cell viability counter screen (AID 743221; active = well fitted cell-killing curve with a large enough effect in the repeat runs, not every such curve was filed as active; note: nearly all actives have a fitted effect of over 50% in size; note: potency is the fitted concentration of half-maximal effect). The essentials:
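Cytotoxicity counter screen run in the FXR-bla reporter wells: HEK 293T cells exposed to compound with 50 uM (final) chenodeoxycholic acid for 16 h, 37 C, then viability measured by CellTiter-Glo luminescence after 30 min, room temperature.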

In test [18] the target is Peroxisome proliferator-activated receptor gamma (Homo sapiens) (UniProt P37231). Nature of the test: qHTS assay to identify small molecule antagonists of the peroxisome proliferator-activated receptor gamma (PPARg) signaling pathway (AID 743191; calls by dose curve; note: potency is the fitted concentration of half-maximal effect; nearly all actives have a fitted effect of over 30% in size). An outline of the steps: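 GeneBLAzer PPARg UAS-bla HEK293H cells carrying a UAS-driven beta-lactamase reporter were plated at 3000 cells/well, preincubated 5 h at 37C, then given compound for 17 h at 37C; LiveBLAzer B/G FRET substrate was read after 1 h at room temperature.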

Several values for one entry are separate records, joined by “and”; a condition that tells them apart may be missing. Identical values can stand only once. Inconclusive results are not listed. Activity calls are given as the source filed them. Unless noted, calls come from the whole dose curve; as a rule, active = well fitted curve in the direction sought with a large enough effect in the repeat runs; inconclusive = weak or mixed curves; inactive = no such curve, though single readings can be large; an effect the other way counts as inactive or inconclusive.

Chain of Peroxisome proliferator-activated receptor delta (Homo sapiens) (Q03181 whole entry, looked up): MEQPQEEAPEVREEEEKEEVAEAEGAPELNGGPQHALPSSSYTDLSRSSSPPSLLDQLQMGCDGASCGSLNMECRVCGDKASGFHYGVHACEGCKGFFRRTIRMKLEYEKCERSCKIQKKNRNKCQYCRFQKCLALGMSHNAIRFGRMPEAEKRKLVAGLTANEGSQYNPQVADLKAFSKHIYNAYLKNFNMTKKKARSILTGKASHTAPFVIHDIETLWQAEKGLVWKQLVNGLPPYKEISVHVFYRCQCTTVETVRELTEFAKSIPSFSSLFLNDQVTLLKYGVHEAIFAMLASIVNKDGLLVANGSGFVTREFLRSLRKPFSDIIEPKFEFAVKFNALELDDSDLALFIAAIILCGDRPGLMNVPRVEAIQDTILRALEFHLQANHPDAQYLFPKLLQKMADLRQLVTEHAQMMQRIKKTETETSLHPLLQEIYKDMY
Chain of Vitamin D3 receptor (Homo sapiens) (P11473 whole entry, looked up): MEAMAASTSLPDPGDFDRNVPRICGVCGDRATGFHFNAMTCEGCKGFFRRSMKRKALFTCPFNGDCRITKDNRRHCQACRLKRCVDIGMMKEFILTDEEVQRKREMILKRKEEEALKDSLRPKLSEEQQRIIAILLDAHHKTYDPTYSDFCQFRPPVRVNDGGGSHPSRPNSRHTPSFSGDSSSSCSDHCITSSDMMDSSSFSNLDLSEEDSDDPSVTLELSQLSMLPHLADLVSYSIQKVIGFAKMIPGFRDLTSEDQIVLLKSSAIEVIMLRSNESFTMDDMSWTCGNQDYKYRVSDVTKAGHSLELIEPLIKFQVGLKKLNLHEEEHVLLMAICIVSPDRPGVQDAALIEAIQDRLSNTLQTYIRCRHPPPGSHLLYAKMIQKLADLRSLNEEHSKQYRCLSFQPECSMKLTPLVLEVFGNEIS
Chain of Bile acid receptor (Homo sapiens) (Q96RI1 whole entry, looked up): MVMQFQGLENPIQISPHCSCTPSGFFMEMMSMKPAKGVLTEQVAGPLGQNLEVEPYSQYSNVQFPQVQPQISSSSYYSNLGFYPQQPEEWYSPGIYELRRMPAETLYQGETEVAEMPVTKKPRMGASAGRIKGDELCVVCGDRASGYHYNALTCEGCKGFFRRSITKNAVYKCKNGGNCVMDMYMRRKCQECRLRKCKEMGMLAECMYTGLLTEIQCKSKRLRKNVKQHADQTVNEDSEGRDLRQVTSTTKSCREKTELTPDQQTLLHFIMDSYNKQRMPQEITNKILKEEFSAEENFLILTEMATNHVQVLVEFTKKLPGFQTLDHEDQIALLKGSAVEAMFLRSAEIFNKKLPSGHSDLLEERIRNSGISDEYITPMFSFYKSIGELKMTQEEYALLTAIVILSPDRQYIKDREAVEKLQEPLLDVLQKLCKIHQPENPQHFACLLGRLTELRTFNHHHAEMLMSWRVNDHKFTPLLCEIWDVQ
Chain of Peroxisome proliferator-activated receptor gamma (Homo sapiens) (P37231 whole entry, looked up): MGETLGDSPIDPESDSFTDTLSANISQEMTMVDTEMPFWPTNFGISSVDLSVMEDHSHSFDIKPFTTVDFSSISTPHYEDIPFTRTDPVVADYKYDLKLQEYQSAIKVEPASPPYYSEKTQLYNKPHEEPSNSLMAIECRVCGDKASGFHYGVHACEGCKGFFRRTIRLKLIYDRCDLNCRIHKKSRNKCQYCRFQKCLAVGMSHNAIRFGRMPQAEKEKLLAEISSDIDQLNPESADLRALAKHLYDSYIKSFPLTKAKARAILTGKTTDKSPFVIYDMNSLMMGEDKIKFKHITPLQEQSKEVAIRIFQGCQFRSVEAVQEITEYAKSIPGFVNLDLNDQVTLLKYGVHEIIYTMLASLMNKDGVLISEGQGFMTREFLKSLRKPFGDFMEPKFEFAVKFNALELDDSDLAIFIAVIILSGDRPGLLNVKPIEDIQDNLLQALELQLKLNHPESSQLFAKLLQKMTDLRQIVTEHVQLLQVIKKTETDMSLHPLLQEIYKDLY
Chain of Aryl hydrocarbon receptor (Homo sapiens) (P35869 whole entry, looked up): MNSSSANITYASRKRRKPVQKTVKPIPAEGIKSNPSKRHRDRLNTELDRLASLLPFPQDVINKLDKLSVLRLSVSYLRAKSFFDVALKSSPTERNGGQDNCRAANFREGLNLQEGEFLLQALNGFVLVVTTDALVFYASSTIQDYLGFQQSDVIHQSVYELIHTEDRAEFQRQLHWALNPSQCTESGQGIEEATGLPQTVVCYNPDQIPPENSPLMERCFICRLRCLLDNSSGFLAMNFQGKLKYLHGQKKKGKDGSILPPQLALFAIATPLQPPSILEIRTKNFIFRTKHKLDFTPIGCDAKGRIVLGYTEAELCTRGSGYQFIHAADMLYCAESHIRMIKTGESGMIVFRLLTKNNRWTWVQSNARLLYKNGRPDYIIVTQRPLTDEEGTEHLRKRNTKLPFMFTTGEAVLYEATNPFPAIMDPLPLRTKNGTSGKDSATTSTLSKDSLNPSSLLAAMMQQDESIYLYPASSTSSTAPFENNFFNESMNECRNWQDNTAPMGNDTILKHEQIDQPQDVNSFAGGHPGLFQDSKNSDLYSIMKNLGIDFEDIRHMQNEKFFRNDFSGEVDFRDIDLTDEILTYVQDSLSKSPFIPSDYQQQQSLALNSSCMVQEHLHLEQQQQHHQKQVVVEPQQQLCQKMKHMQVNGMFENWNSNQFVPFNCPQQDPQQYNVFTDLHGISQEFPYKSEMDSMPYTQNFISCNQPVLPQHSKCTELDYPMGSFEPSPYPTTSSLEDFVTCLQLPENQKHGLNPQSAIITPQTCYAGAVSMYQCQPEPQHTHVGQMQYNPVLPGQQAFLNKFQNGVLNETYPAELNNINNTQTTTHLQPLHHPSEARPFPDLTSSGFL

As for `Fc1ccc([C@@H]2CCNC[C@H]2COc2ccc3c(c2)OCO3)cc1`, the Potency result in [1], in test [3], in test [5], in test [6], in test [8] and in test [9] was “inactive” throughout. The results for the Potency in test [2], in test [4] and in test [7] were 26.6 µM (active), 29.8 µM (active) and 13.3 µM (active), respectively.
As to `CCOc1nc2cccc(C(=O)OC(C)OC(=O)OC3CCCCC3)c2n1Cc1ccc(-c2ccccc2-c2nn[nH]n2)cc1` (configuration not stated), the Potency result in test [1] was “inactive”. Besides, the Potency is 9.76 µM (active) in test [3]; 30.6 µM (active) in test [4]; 13.8 µM (active) in [5]; 17.4 µM (active) in [7]; 17.4 µM (active) in [10]; 15.5 µM (active) in [11].
With `CSc1ccc2c(c1)C(N1CCN(C)CC1)Cc1ccccc1S2` (configuration not stated), the Potency result in test [1], in [5], in test [6] and in test [9] was “inactive” each time. Also, the Potency was 29.8 µM (active) in test [2]; 18.8 µM (active) in [3]; 29.8 µM (active) in test [7]; 16.8 µM (active) in test [10]; 26.6 µM (active) in test [11].
In the case of `COCCCC/C(=N\OCCN)c1ccc(C(F)(F)F)cc1`, the Potency entry in test [12], in test [3], in [4], in test [5], in [6] and in test [8] was “inactive” throughout. For the same compound, the Potency result in test [13], in test [9], in test [14] and in test [15] was “inactive” in each case. Also, the Potency in test [7] was 23.7 µM (active).
Regarding `CCOc1ccc2nc3cc(N)ccc3c(N)c2c1`, in test [1], the Potency is 11.9 µM (active). The Potency result in [2], in test [3], in [10], in test [13] and in test [11] was “inactive” each time.
As for `CCCCCCOC(=O)c1ccc(O)cc1`, the Potency entry in [2], in test [16], in test [3], in test [4], in [5] and in [6] was “inactive” throughout. Besides, the Potency entry in test [8], in [11], in test [17] and in [15] was “inactive” each time.
For the compound `C/C=C1/C(=O)C[C@H]2[C@@H]3CCC4=CC(=O)CC[C@]4(C)[C@H]3CC[C@]12C`, the Potency entry in test [1], in [2], in test [3], in test [4], in test [5] and in test [10] was “inactive” throughout. Also, the Potency entry in [11] and in [17] was “inactive” in each case. The Potency in test [6] is 28.5 µM (active).
Take `NC(=O)N1C(=O)C(C(=O)c2cc(Cl)cs2)c2cc(F)c(Cl)cc21` (configuration not stated): the Potency in test [1] was 24.3 µM (active); in test [2] it was 12.2 µM (active); in test [3], 13.8 µM (active); in test [4] it was 8.63 µM (active); in test [7] it was 17.4 µM (active); in [13], 13.8 µM (active). Further, the Potency in test [11] was 3.89 µM (active); in test [17], 24.5 µM (active). Besides, the Potency entry in [5] is “inactive”.
For `C[n+]1ccn(Cc2ccccc2)c1`, the Potency entry in [1], in test [2], in test [16], in test [3], in [4] and in test [5] was “inactive” each time. Moreover, the Potency result in test [6], in [7], in test [10], in [9], in [11] and in [14] was “inactive” in each case. Further, the Potency result in [17] and in [15] was “inactive” throughout.
Take `COc1cc(-c2nc(NC(=O)c3cc4cc(C)cc(C)c4n3CC(=O)O)sc2CCC2CCCCC2)c(OC)cc1Cl`: the Potency result in [1] and in test [2] was “inactive” each time. Further, the Potency was 35.7 µM (active) in test [16]; 8.96 µM (active) in test [3]; 14.1 µM (active) in [4]; 10 µM (active) in test [7]; 20.1 µM (active) in test [10]; 12.7 µM (active) in test [11]. The Potency in test [17] was 14.2 µM (active).
Take `CCOC(=O)c1nc(C(Cl)(Cl)Cl)n(-c2ccc(Cl)cc2Cl)n1`: the Potency result in [1], in test [16], in test [14] and in test [15] was “inactive” each time. Further, the Potency in [2] was 61.1 µM (active); in [4] it was 24.3 µM (active); in [10] it was 49 µM (active).
As for `Oc1ccc(Cl)cc1Sc1cc(Cl)ccc1O`, the Potency entry in test [2], in test [16] and in [15] was “inactive” each time. The Potency in [18] was 13.3 µM (active); in [3] it was 4.89 µM (active) and 5.96 µM (active); in test [4] it was 61 µM (active) and 29.8 µM (active); in [5], 38.8 µM (active); in test [7], 19.5 µM (active) and 26.6 µM (active); in [10], 24.5 µM (active). For the same compound, the Potency in test [11] was 34.6 µM (active) and 29.8 µM (active); in test [17], 48.9 µM (active).
For the compound `COc1ccc(CN2CCN(C(c3ccc(F)cc3)c3ccc(F)cc3)CC2)c(OC)c1OC`, the Potency entry in [1], in [4], in test [5], in test [6] and in test [15] was “inactive” in each case. The Potency was 26.6 µM (active) in test [18]; 26.6 µM (active) in [3]; 29.8 µM (active) in [7]; 23.7 µM (active) in [10]; 21.1 µM (active) in test [11]; 29.8 µM (active) in [17].

For the origin of these results see PubChem BioAssay (Tox21).
